Assay results from PubChem BioAssay (NCATS).
Inconclusive results are not listed. Calls of active or inactive are those of the source. Calls follow the shape of the dose curve; as a rule, active = well fitted inhibition curve with a large enough effect; inconclusive = small, poorly fitted or top-dose-only effect; inactive = no such curve, though single readings can be large or run the other way.

test: P-glycoprotein substrates identified in KB-3-1 adenocarcinoma cell line, qHTS therapeutic library screen (AID 1346986); conditions: KB-3-1 parental cells viability, CellTiter-Glo, 72 h; series mostly up to 44.5 µM; also: nearly all actives have a fitted effect of over 60% in size
How it was run: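 Counter-screen: cherry-picked hits retested in the KB pair and in HEK-293 pcDNA/MDR-19 cells ± tariquidar. Primary screen used 72 h CellTiter-Glo viability in KB-3-1 and KB-8-5-11.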

SMILES | outcome
CC(C)=CCC[C@@](C)(O)[C@H]1CC[C@]2(C)[C@@H]1[C@H](O)CC1[C@@]3(C)CC[C@H](O[C@@H]4O[C@H](CO)[C@@H](O)[C@H](O)[C@H]4O[C@@H]4O[C@H](CO)[C@@H](O)[C@H](O)[C@H]4O)C(C)(C)[C@@H]3CC[C@]12C (stereo partly drawn) | inactive [at 17.4 µM]
C[C@@H]1O[C@@H](O[C@@H]2[C@@H](O)[C@H](O[C@@H]3[C@@H](O)[C@@H](O)[C@H](O[C@H]4[C@H](OC(=O)[C@]56CCC(C)(C)C[C@H]5C5=CCC7[C@@]8(C)C[C@H](O)[C@H](O[C@@H]9O[C@H](C(=O)O)[C@@H](O)[C@H](O)[C@H]9O)[C@@](C)(CO)C8[C@H](O)C[C@@]7(C)[C@]5(C)C[C@H]6O)O[C@@H](CO)[C@@H]4O)O[C@H]3C)OC[C@H]2O)[C@H](O)[C@H](O)[C@H]1O (stereo partly drawn) | inactive [at 9.29 µM]
COc1cc(CCCO)ccc1O[C@@H]1O[C@H](CO)[C@@H](O)[C@H](O)[C@H]1O | inactive
C[C@H]1[C@H](C)CC[C@]2(C(=O)OC3OC(CO)C(O)C(O)C3O)CC[C@]3(C(=O)O)C(=CCC4[C@@]5(C)CC[C@H](O[C@@H]6O[C@@H](C)[C@H](OC7OC(CO)C(O)C(O)C7O)[C@@H](O)[C@H]6O)C(C)(C)C5CC[C@]43C)[C@H]12 (stereo partly drawn) | inactive [at 9.29 µM]
COc1cc(O)cc2c1C(=O)OC(C)CCCCCCC2 (stereo not drawn) | inactive
Cc1ncc([N+](=O)[O-])n1C[C@H](O)CN1CCOCC1 | inactive
CC(C)CC[C@@H](O)[C@](C)(O)[C@H]1CC[C@@]2(O)C3=CC(=O)[C@@H]4C[C@@H](O)[C@@H](O)C[C@]4(C)[C@H]3CC[C@]12C | inactive
CC1OC(OC2CCC3(C)C(CCC4(C)C3C=CC35OCC6(CCC(C)(C)CC63)CCC45C)C2(C)CO)C(OC2OC(CO)C(O)C(O)C2O)C(O)C1OC1OC(CO)C(O)C(O)C1O (stereo not drawn) | inactive [at 9.29 µM]
O=C(c1ccc(Cl)c([N+](=O)[O-])c1)N1CCN(c2ccccc2F)CC1 | inactive
CC(C)=CCC/C(C)=C/CO[C@@H]1O[C@H](CO[C@@H]2OC[C@](O)(CO)[C@H]2O)[C@@H](O)[C@H](O)[C@H]1O | inactive [at 17.4 µM]
CC(C)C1NC(=O)C2CCCN2C1=O (stereo not drawn) | inactive
C=C(CCO[C@@H]1O[C@H](CO)[C@@H](O)[C@H](O)[C@H]1O)C(=O)O | inactive
CC(=O)O[C@@H]1CC2C(C)(C)C(=O)C=C[C@]2(C)C2CC[C@]3(C)C(=CC(=O)[C@@H]3c3ccoc3)[C@@]21C (stereo partly drawn) | inactive [at 17.4 µM]
CN1CCN(C2=Nc3ccccc3Nc3ccc(O)cc32)CC1 | inactive
C=C1[C@H]2CCC3[C@]4(C)CCC[C@@](C)(C(=O)O)C4CC[C@]3(C2)[C@H]1OC(C)=O (stereo partly drawn) | inactive
O=C(O)/C=C/c1ccc(O[C@@H]2O[C@H](CO)[C@@H](O)[C@H](O)[C@H]2O)cc1 | inactive
C/C=C(\C)C(=O)OC[C@H]1O[C@@H](O[C@H]2[C@@H](O[C@H]3O[C@H](COC(=O)/C(C)=C/C)[C@@H](O)[C@H](O)[C@H]3O[C@@H]3O[C@H](CO)[C@@H](O)[C@H](OC(=O)/C(C)=C/C)[C@H]3O)O[C@H](COC(=O)/C(C)=C/C)[C@@H](O)[C@@H]2O)[C@H](O)[C@@H](O)[C@@H]1O | inactive [at 9.29 µM]
CC[C@H](C)[C@H](NC(=O)[C@H](Cc1ccc(O)cc1)NC(=O)[C@@H](N)C(C)C)C(=O)N[C@@H](Cc1cnc[nH]1)C(=O)N1CCC[C@H]1C(=O)N[C@@H](Cc1ccccc1)C(=O)O | inactive [at 5.11 µM]
NC[C@@H]1O[C@@H](O[C@@H]2[C@@H](O[C@@H]3O[C@H](CO)[C@@H](O)[C@H]3O)[C@H](O)[C@@H](N)C[C@H]2N)[C@@H](N)[C@H](O)[C@H]1O | inactive [at 9.29 µM]

SMILES | outcome
CC1(C)C[C@@H]2[C@H](C1)[C@@]1(C)C[C@]13C(O)OC[C@]3(O)[C@H]2O (stereo partly drawn) | inactive
C[C@@H](CC[C@@H]1[C@@]2(C)CCCC(C)(C)C2CC[C@@]1(C)O)CC(=O)O (stereo partly drawn) | inactive
CC1=CC[C@@]2(C)CC[C@@](O)(C(C)C)[C@@H]2[C@@H](O)C1 | inactive
CC(C)(O)C1OC1C1=CC(=O)C2(C)OC2C1O (stereo not drawn) | inactive
O=C(O)/C=C/c1ccc2occc2c1O[C@@H]1O[C@H](CO)[C@@H](O)[C@H](O)[C@H]1O | inactive
C=C1CCC2C(C)(C(=O)OC)CCCC2(C)C1CCC1=CCOC1=O (stereo not drawn) | inactive
CCOC(=O)C1=C(N)Oc2ccc(Cl)cc2C1C(C#N)C(=O)OCC (stereo not drawn) | inactive
OCC1=C[C@@H](O)[C@@H]2C=CO[C@@H](O[C@@H]3O[C@H](CO)[C@@H](O)[C@H](O)[C@H]3O)[C@H]12 | inactive
COc1ccccc1Oc1c(NS(=O)(=O)c2ccc(C)cn2)nc(-c2ccncc2)nc1OC | inactive
CSC(=O)OCC1=C[C@@H]2OC(=O)C3=CO[C@@H](O[C@@H]4O[C@H](CO)[C@@H](O)[C@H](O)[C@H]4O)[C@H]1[C@@H]32 | inactive [at 17.4 µM]
NC(N)=NCCC[C@H](NC(=O)c1sccc1NS(=O)(=O)c1cccc2nsnc12)C(=O)O | inactive
C/C(=C\C(=O)C[C@@]12C(=O)O[C@]3(C)CC[C@H]1C[C@H]23)C(N)=O | inactive
CCCCNc1nc(N)c2[nH]c(=O)n(Cc3ccc(OCCN(C)C)nc3)c2n1 | inactive
O=C(/C=C/c1ccc(O)c(O)c1)O[C@H]1[C@@H]2C=CO[C@@H](O[C@@H]3O[C@H](CO)[C@@H](O)[C@H](O)[C@H]3O)[C@@H]2[C@@]2(CO)O[C@@H]12 | inactive [at 17.4 µM]
CCCN(CCN1CCN(c2ccccc2OC)CC1)C1CCc2ncsc2C1 (stereo not drawn) | inactive
Cc1cc(C(=O)N2Cc3cnn(C)c3Nc3ccccc32)ccc1CNC(=O)N1CCN(Cc2cc(O)cc(O)c2)CC1 | inactive
COc1cc(/C=C/CO[C@@H]2O[C@H](CO)[C@@H](O)[C@H](O)[C@H]2O)cc(OC)c1O[C@@H]1O[C@H](CO)[C@@H](O)[C@H](O)[C@H]1O | inactive [at 17.4 µM]
COC(=O)C1=COC(O[C@@H]2O[C@H](CO)[C@@H](O)[C@H](O)[C@H]2O)[C@@H]2[C@@](C)(O)[C@@H](OC(=O)/C=C/c3ccccc3)C[C@]12O (stereo partly drawn) | inactive [at 17.4 µM]
CCCC/C=C\CCCCCc1cc(=O)c2ccccc2n1C | inactive
